Experimental data: PubChem BioAssay AID624331 (National Center for Advancing Translational Sciences (NCATS), 2012)
Results filed as inconclusive are left out. A number with no mark means an inactive call. Calls come from the whole dose curve; as a rule, active = well fitted activation curve with a large enough effect; inconclusive = small, poorly fitted or top-dose-only effect; inactive = no such curve, though single readings can be large or run the other way.

Assay: qHTS assay for re-activators of p53 using a Luc reporter: Hit Validation with no p53 Expressed; note: 0% is about no effect
Details: p53-null cells, luciferase reporter counter-screen; series mostly up to 46.1 µM; activity change, positive = activation: at the top concentration
Outline: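 Counter-screen of primary hits in a cell line not transfected with p53, in Opti-MEM with 10% FBS; compounds at several concentrations (10 mM stock, 1:5; top 46.1 µM in well), 24 h at 37 deg C, 5% CO2. Luminescence read after 10 min with Amplite reagent.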

| Structure (SMILES) | activity change, positive = activation [%] |
| --- | --- |
| CCSc1nnc(SCC(=O)NC2CCCCC2)s1 | -56 |
| CC1C(=O)CCN(C(C)(C)C)C1C (stereo not drawn) | -10.9 |
| CCCCC(=O)N1CCCC(C)C1 (stereo not drawn) | 20.3 |
| N#CC(c1ccccc1)C1CCN(Cc2ccccc2)CC1 (stereo not drawn) | 71.6 |
| COc1cccc(-c2cn3nc4c(nc3n2)CCCC4)c1 | -34.5 |
| CCOC(=O)N/N=C\c1ccc(C)s1 | 10.1 |
| Cc1ccc2cc(C#N)c(NCc3ccco3)nc2c1 | -25.2 |
| Cc1nc2ccccc2nc(C)c1=NOCc1ccccc1Cl | -25.3 |
| Brc1ccccc1-c1nc(-c2ccccc2)no1 | 72.2 |
| COc1ccc(C(=O)Nc2nnc(C(F)(F)F)s2)cc1 | -57.8 |
| O=C(Cn1cc2c(n1)CCCCC2)NC1CCCCCC1 | 4.66 |
| O=C(Nc1ccccc1Cl)c1ccc2c(=O)n3c(nc2c1)CCC3 | 6.48 |
| COc1ccc(N2CCN(CC(=O)Nc3ccc(C)cc3)CC2)cc1 | -7.99 |
| Cc1ccc2nc(-c3ccc(NC(=O)CN4C(=O)c5ccccc5C4=O)cc3)sc2c1 | 44.7 |
| Cc1nc(NC(=O)c2csc3ccccc23)sc1C | -13.5 |
| COc1cccc(NC(=O)CSC2=C(C#N)C(c3ccco3)C3=C(CCCC3=O)N2)c1 (stereo not drawn) | -26.5 |
| Cc1cnc(C(=O)OCC(=O)c2csc(N3CCCCC3)n2)cn1 | 19.9 |
| COc1ccc(-c2nc(-c3ccc(NC(=O)c4ccncc4)cc3)no2)cc1OC | -26.6 |
